# Sampled rows, rich in hits. Any-hit rate of the full collection: about 21%.
# CHX counter: affects cycloheximide protein synthesis inhibition readout, counter-screen; cell reporter, cycloheximide protein synthesis inhibition counterscreen; max response, %; hit rate 12% among 300,000; AID 2314; in the data active = max response mostly above about 13%, no sharp cut-off; inactive = mostly below about 14%; note: read at 38.3 µM for the half of the compounds with a filed dose; 0% is about no effect
# Giardia FBPA inh: Giardia lamblia aldolase inhibition; hit rate 0.71% among 290,000; A8B2U2; Potency, µM (series often up to 59.6 µM), without a hit: at the highest dose activity, negative = inhibition, actives largely listed as inhibitors; purified Giardia FBPA; note: potency is the fitted concentration of half-maximal effect; % is set by controls: 0 for no effect and ±100 for the full control effect; nearly all actives have a fitted effect of over 55% in size
# Target sequence (A8B2U2 whole entry, looked up): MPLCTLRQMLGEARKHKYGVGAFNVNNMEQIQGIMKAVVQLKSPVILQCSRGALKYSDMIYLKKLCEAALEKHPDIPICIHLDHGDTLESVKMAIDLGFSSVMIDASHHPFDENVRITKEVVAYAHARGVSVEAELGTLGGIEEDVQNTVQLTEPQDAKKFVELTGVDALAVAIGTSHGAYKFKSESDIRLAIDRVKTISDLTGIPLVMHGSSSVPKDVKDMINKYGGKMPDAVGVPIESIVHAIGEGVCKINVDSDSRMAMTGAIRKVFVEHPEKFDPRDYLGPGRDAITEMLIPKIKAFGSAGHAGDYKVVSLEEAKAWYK
#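 Giardia FBPA (40 nM reagent) was preincubated 10 min at RT with compound (up to 57.5 uM final), then substrate plus GAPDH/TPI/NAD/arsenate coupling system with diaphorase/resazurin was added; resorufin fluorescence (525/598 nm) was read after 20 min.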
# Pf growth 96h: P. falciparum growth inhibition at 96 hour, primary screen for plastid delayed-death inhibitors. P. falciparum luciferase reporter growth, 96 h. Potency, µM (highest dose often 28.7 µM), without a hit: at the top dose activity change, negative = inhibition, usual class: inhibitors. hit rate 6.9% among 320,000. AID 504834; note: potency is the fitted concentration of half-maximal effect; % is set by controls: 0 for no effect and ±100 for the full control effect
#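 P. falciparum expressing integrated firefly luciferase grown in erythrocytes (2% hematocrit, 0.05% parasitemia final) with compounds for 96 hours at 37 C, 5% CO2. Growth inhibition read as loss of luminescence after adding luciferase detection reagent.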
# Shiga toxin inh: blocks Shiga toxin action in Vero cells; Vero cells, Shiga toxin protein synthesis inhibition reporter; inhibition, % at 38.7 µM; hit rate 9.2% among 290,000; in the data active = inhibition mostly above about 28%, no sharp cut-off; inactive = mostly below about 43%; note: 0% is about no effect
# Pf growth 48h: P. falciparum growth inhibition at 48 hours (one generation); P. falciparum luciferase growth in erythrocytes, 48 h; Potency, µM (titrated, usually from 28.7 µM), for inactives: at the top dose activity change, negative = inhibition, actives largely listed as inhibitors; hit rate 5.9% among 310,000; note: potency is the fitted concentration of half-maximal effect; % is set by controls: 0 for no effect and ±100 for the full control effect
#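 Here the parasites carry a stable luciferase gene and grow inside erythrocytes in Albumax-based RPMI medium with compound for one erythrocytic cycle. Activity is scored as loss of luminescent signal.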
# NS1 function inh: inhibitors of influenza NS1 protein function; hit rate 0.4% among 270,000; AID 2326; Potency, µM (titrated, usually from 46.1 µM), inactives show at the top dose activity, positive = more growth; calls by dose curve; note: potency is the fitted concentration of half-maximal effect; actives are rising curves; nearly all actives have a fitted effect of over 50% in size
#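 OD600 was taken as the measure of yeast growth restored by compound in an NS1-expressing S. cerevisiae strain. Cells had been washed out of glucose medium and diluted 1:100 into galactose -URA medium, pH 6.0.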
# * marks the source's active call; other numbers are inactive results; i = inactive; ? = inconclusive; . = not tested or not shown; [ ] = dose if it differs, or a comment. Unless noted, calls come from the whole dose curve; as a rule, active = well fitted curve in the direction sought with a large enough effect; inconclusive = small, poorly fitted or top-dose-only effect, or another doubt; inactive = no such curve, though single readings can be large; an effect the other way counts as inactive or inconclusive.
SMILES,CHX counter,Giardia FBPA inh,Pf growth 96h,Shiga toxin inh,Pf growth 48h,NS1 function inh
Fc1ccccc1/C=N/Nc1nn[nH]n1,1,?,97%,-13,.,3%
CN(Cc1cnn(Cc2ccccc2)c1)C(=O)c1cccc(S(=O)(=O)N2CCOCC2)c1,.,.,?,.,-7%,.
O=C(CCSc1ccc(Cl)cc1)c1ccco1,-2,-3%,?,11,-11%,6%
O=C(c1ccccc1)c1cc2c(cc1[N+](=O)[O-])OCCO2,12*,-2%,-6%,16,-7%,-1%
CN(C)CCN1C(=O)c2ccccc2N(C)c2ccccc21,.,.,3µM*,.,-18%,.
CC(=O)Oc1ccc2cc(-c3nc4ccccc4n3C)c(=O)oc2c1,32,-1%,.,75*,138%,-5%
Cc1ccc(-[n+]2cc(=O)o[nH]2)cc1,.,.,.,.,.,0%
CN(C)CCCCN1CCc2c(n(C)c3ccccc23)C1=O,.,.,.,.,.,-2%
O=C(Nc1cccc(F)c1)c1ccccc1-c1ccccc1,-2,3%,0%,3,1%,-13%
COc1ccc(S(=O)(=O)N2CCC(C(=O)NC3CCCCC3)CC2)cc1C,-3,2%,?,-6,4%,-7%
CC(=O)N=c1sccn1CC(O)c1ccccc1 (configuration not stated),7,10%,?,-4,-24%[0.00184 µM],-2%
CN(C)c1oc(/C=C/c2ccccc2)nc1C#N,44*,-8%,66%,48*,106%,-1%
CCCC(=O)NC(=S)Nc1ccc(Cl)cn1,30*,-5%,-5%,55,8%,-56%
COc1cccc(C2CC(c3cccs3)=NN2C(=O)c2ccco2)c1O (configuration not stated),-1,-6%,?,-13,?,-16%
COC(=O)c1sc(NC(=S)NC(=O)c2ccccc2)nc1C,26*,-18%,?,-9,59%,-4%
Cn1c(SCC(=O)N=Nc2c(O)[nH]c3ccccc23)nc2ccccc21,-3,-2%,40%,10,8%,8%
COc1ccc(NC(=S)NC(NC(C)=O)C(Cl)(Cl)Cl)c([N+](=O)[O-])c1 (configuration not stated),1,-11%,?,-3,14%,10%
CCN(CC(=O)Nc1ccc(OC)cc1)C(=O)c1ccc2c(c1)NC(=O)C(C)S2 (configuration not stated),.,.,18%,.,0%,.
COc1cccc(N2CC(C(=O)Nc3nnc(SCCC4OCCO4)s3)CC2=O)c1 (configuration not stated),2,.,9.3µM*,-8,-21%,22%
COc1ccc(C(=O)N2c3ccccc3CC2C)cc1OC (configuration not stated),-3,10%,-1%,-3,0%,-15%
Cc1ccc2c(c1)nnn2C1CCN(C(=O)C23CC4CC(CC(C4)C2)C3)CC1,-3,0%,13µM*,-1,?,5%
Cc1cc2ncc(-c3ccc(Cl)cc3)cn2n1,37*,0%,i,93*,i,.
COc1ccc(C(=O)OCCN2CCOCC2)cc1,25*,-20%,14%,44*,29%,12%
CCCCNC(=O)c1ccc2c(OCC)n(CCCC)nc2c1,11,0%,?,-14,-1%,-11%
CN1CCC(N(C)C(=O)c2ccc(Cl)c(S(=O)(=O)N3CCOCC3)c2)CC1,.,.,11%,.,15%,.
CC(=O)Nc1ccc(S(=O)(=O)Nc2nc3ccccc3s2)cc1,5,12%,.,-24,10%,1%
N#Cc1c(N)nc2c(c1-c1ccncc1)CCCCC2,-7,11%,7.4µM*,1,?,-8%
COc1ccc(CC(=O)N2CCCc3ccccc32)cc1,54*,7%,?,99*,38%,-16%
Cc1ccc(C)c(N2CCN(S(=O)(=O)c3cc4c(cc3Cl)NC(=O)CO4)CC2)c1,-2,-1%,?,-4,-2%,3%

# Compound activity deposited in PubChem by National Center for Advancing Translational Sciences (NCATS).
